# Measured values taken from the supplement of paper PMC11417369.
# Whole data set: some 25,000 sequences, median “ln(normalized median fluorescence intensity)” near 9.3, cut for the highest 2% near 10. The list comes from a sample in which the highest values are over-represented; it also holds similar and randomly drawn sequences.
# Tested on: PF3D7_0420300 AP2 domain 1 (GST-tagged)
# Assay: gcPBM binding intensity (ln(normalized median fluorescence intensity)); higher = stronger DNA binding
# How it was run: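 Using an Agilent 4 × 180k array, primer-extended double-stranded 36-bp intergenic genomic probes and negative controls were exposed for 1 h to GST-fused P. falciparum DNA-binding domains expressed in E. coli. Binding was carried out in 1× PBS with 1% milk, 0.2 mg/ml BSA, 0.5% salmon testes DNA and 0.03% Triton X-100, and protein was detected with Alexa488 anti-GST antibody and a 488 nm scan. Binding intensity is the highest Masliner-normalised natural-log median intensity across replicate spots of either probe orientation.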
row,Sequence,gcPBM binding intensity (ln)
1,TTTAACAACTATTTCTGTACACATTTTTATATAATT [XGTACX_site4917],9.47
2,AAATAATTTGTTGACACACACACACCCATACAGATA [CACACA_site5291],10.1
3,TATATAAATTAACCAGTGCATTATTTGGAAATTATT,9.31
4,TACACTTTTTTTTGTACACACTAAAAAGATTAACAA [CACACA_site6037],9.07
5,TTAGGCAAGGCGGGGGGTACGTTTTTATATAATTAT [XGTACX_site8029],10.6
6,TTAAACATATATTAAGCACACACAAACAAAAAAACA [CACACA_site8816],9.9
7,ATAATTTATATTCAGAAACACACGAAAAAAAAAAAT [CACACA_site1296],9.64
8,ATATTACGCACAAAAAAAAAAAAAAAAAAAAAAAAA [CACACA_negctrl_site941],8.77
9,AACATATAAAAATGTGCACACACACCCATATATATA [CACACA_site1525],9.97
10,AAAAAAAAAAAACACACACACACATACACATACATA [CACACA_site2858],10.2
11,AAATATAAATGGTAATACACATACACACACACATAC [XGTACX_negctrl_site459],10.2
12,AATAAAATAAAATACACACATACATACATACAAATG [CACACA_site2438],10.2
13,GTTTTCTAGTGGGGGTGTACATATTTATATTTAATA [XGTACX_site8378],10.2
14,AAATAATTCATATGTTGTACAGTAATTAAATTTTCT [XGTACX_site6343],9.08
15,AAAAGATAATTATGCACACACACACCCAGACACAAC [CACACA_site5428],10.1
16,CATTCAAACAAAAAAAGTACTCATCACATAATATAT [XGTACX_site1251],9.44
17,TTTAAAAGATAAAACACACATACTAATAAAAAACAA [CACACA_site2556],9.71
18,ATAAGAAAAAAGAACTGTACTAATAAAATATAAAAA [XGTACX_site3715],9.3
19,ATGCATATATTTATGTGTACATATATTTGTAGGGGG [XGTACX_site6063],10.7

row,Sequence,gcPBM binding intensity (ln)
1,AAAAAAAAAAAAAACACACACACACCCATACACATA [CACACA_site2860],10.1
2,TACATATATTATTGCACACATATAAAATACCCCCAA [CACACA_site3895],9.82
3,TAATTTTTGAAACACACACACATATATATATATATA [CACACA_site94],9.71
4,AAAAAAAAAAAACATACACACATACATACATATATA [CACACA_site8222],9.82
5,ATTGTGCTCATCAGCACACACAACATCATGTAATAA [CACACA_site1863],9.47
6,ATATAACTCAAGGGCACACATATACCTTTCCTTTTT [CACACA_site4390],9.5
7,ATTATTACACAACGTTGTACATTTCAATATTTTTAT [XGTACX_site5096],9.52
8,TTTTCTTTCTTGTTTCGTATATTATAAAAAAAAAAG [CACACA_negctrl_site854],8.96
9,TATGTGAATATAATCACACACAATACGGAAAGAGAC [CACACA_site7311],10.2
10,CACACGCACAGACACACACACACATATAAATATGTA [CACACA_site6300],10.1
11,TATATATAGAAACACACACACATATATATATATATA [CACACA_site773],9.74
12,ATGTTGTACAAACACACACACAAAAAAAAAATAAAA [CACACA_site2406],9.89
13,ACTTGTAAGAAACACACACACACACCCATATATATA [CACACA_site796],10.4
14,TATATATATATATATACACACATATATACCTATATA [CACACA_site6085],9.31
15,CATACATACATACATACACACATACAGATATATATA [CACACA_site4890],9.84
16,TAAAATAAAACAAACACACACACACCGACACAAAAA [CACACA_site5993],10.2
17,TATATATATGTATATGTGCACAGTTTTCTTATTAAA [GTGCAC_site9990],9.24
18,ACTATTTTCTTCAAAACATGCACCACATAAACATAA [TGCATGCA_site200],9.18
19,CATACATACAGACACACACACATATTTATATTTATA [CACACA_site6172],9.94

row,Sequence,gcPBM binding intensity (ln)
1,AACTATAAAAATTTTACACACTGTTTTTAAATAATG [CACACA_site5928],9.4
2,CCTCATATTATAGACACACACAAAAAAAATAAAAAA [CACACA_site180],9.74
3,CAACATTTGAAACACACACACATACAAACAAACAAA [CACACA_site3306],10.2
4,AATAAATATAAATACACACCCATATATATATATATA [CACACA_site5436],9.45
5,AAGATAATTACGCACACACACACACGCCCACAACTA [CACACA_site7255],10.2
6,TATATACATAAAATTTGTACATATATATATATATAT [XGTACX_site3214],9.28
7,GTATTCTACAGACACATACACACATATATATATATA [CACACA_site3427],9.7
8,TATATATATTTATACACACACATATATTTATATATT [CACACA_site484],9.7
9,TATATTATGACCACCACACACCTATACACATAACAT [CACACA_site7199],9.62
10,GAAAAAAAAAAAAAAAAAAAAAGGAAAAAAGTGAAA [CACACA_negctrl_site996],9.21
11,CTTATATATTGCCCTTCACACACACCCATATATATA [CACACA_site8795],10.1
12,ATATAATATGTTGAATGTACTTAAAAAAATGTATCT [XGTACX_site5385],9.21
13,CATATATATTTGTTCACACACACACCCAAAAAAAAA [CACACA_site2476],9.99
14,TTAATTAGAAATCATACACACATATAAATAAATATA [CACACA_site6225],9.6
15,AAGAAAAACTAAAGAGTTCTGTTCATATCTCTTTGG [TGCATGCA_negctrl_site549],8.99
16,ACCATATAAATAAACACACACACACCGATATATATA [CACACA_site5310],10.1
17,AAAAATGTAAAGTGCGTGCACAAAATATTTGGAAAA,9.27
18,TTATTATTAAGACACACACACAAAAAAAAAAAAAAA [CACACA_site6805],9.73
19,CAAAATAATATATATACACACACACCGATATATATA [CACACA_site8082],10.2
